8 compounds from PubChem BioAssay (Tox21) can be followed below.

A short description of experiment [1]: Caspase-3/7 induction in HepG2 cells by small molecules, qHTS assay (AID 1346978). Also: nearly all actives have a fitted effect of over 15% in size. Also: potency is read from the fitted curve at half-maximal effect. The procedure, abridged: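 Caspase-3/7 induction was measured by Caspase-Glo 3/7 luminescence (30 min, room temperature) after a 17 hr compound exposure of wild-type HepG2 cells seeded at 2,000 per well and pre-incubated 5 hr.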
Experiment [2] in a line: Caspase-3/7 induction in CHO-K1 cells by small molecules, qHTS cell viability counter screen (AID 1346979). Also: nearly all actives have a fitted effect of over 35% in size. Also: potency is read from the fitted curve at half-maximal effect. The essentials:
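Wild-type CHO-K1 cells were seeded at 1,500 per well, rested 5hr at 37 C, then exposed to compounds in DMSO. After 16hr, CellTiter-Fluor reagent was added and fluorescence read 1hr later as the viability measure.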

Experiment [3] in a line: Caspase-3/7 induction in CHO-K1 cells by small molecules, qHTS assay (AID 1346980). Also: nearly all actives have a fitted effect of over 15% in size. Also: potency is read from the fitted curve at half-maximal effect. The procedure, abridged: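 Luminescent Caspase-Glo 3/7 read (30min, room temperature) quantified apoptosis induction. Cells were wild-type CHO-K1, treated with compound for 17hr at 37 C and 5% CO2.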
Experiment [4] is described as follows: Caspase-3/7 induction in HepG2 cells by small molecules, qHTS cell viability counter screen (AID 1346981). Also: nearly all actives have a fitted effect of over 30% in size. Also: potency is read from the fitted curve at half-maximal effect. As to activity change, negative = cytotoxicity: series mostly up to about 92 µM. The procedure, abridged:
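Cell viability is measured as a cytotoxicity counter screen alongside the Caspase-Glo 3/7 readout in identical wells. Wild-type HepG2 cells are treated with test compounds for 16 hr at 37 C before CellTiter-Fluor addition and a 1-hr incubation.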

The target in experiment [5] is Nuclear receptor subfamily 1 group I member 2 (Homo sapiens) (UniProt O75469). In words: Human pregnane X receptor (PXR) small molecule agonists, qHTS assay (AID 1346982). Also: nearly all actives have a fitted effect of over 35% in size. The essentials: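 Cells: HepG2 stably carrying PXR-Luc. Medium held 5% charcoal-stripped FBS. Compounds in DMSO added after 5 hr plating, incubated 24 hr, then luminescence quantified with ONE-Glo.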

The target is the same in experiment [6]. In words: CYP3A4 induction through human pregnane X receptor (PXR) by small molecules, qHTS assay (AID 1346984). Also: nearly all actives have a fitted effect of over 40% in size. The essentials:
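Quantitative HTS in DPX-2 cells, i.e. HepG2 transfected with PXR response element and CYP3A4-promoter luciferase. Compounds in DMSO incubated 24hr at 37C; then P450-Glo CYP3A4 substrate, 3uM final, 3hr; One-Glo luminescence.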

Experiment [7] has the same target. Kind of experiment: Human pregnane X receptor (PXR) activation by small molecules, qHTS assay (AID 1346985). Also: nearly all actives have a fitted effect of over 40% in size. The procedure, abridged: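 DPX-2 cells (HepG2 co-transfected with a PXR response element and a CYP3A4-promoter luciferase construct) were seeded at 2,000 per well, rested 5 hr at 37C, then exposed to DMSO-dissolved compounds for 24 hr. Activation was read as luciferase luminescence.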

The target of experiment [8] is Cytochrome P450 2D6 (Homo sapiens) (UniProt P10635). Kind of experiment: Cytochrome P450 Family 2 Subfamily D Member 6 (CYP2D6) small molecule antagonists: luciferase reporter qHTS assay (AID 1671196). Also: nearly all actives have a fitted effect of over 50% in size. Also: potency is read from the fitted curve at half-maximal effect. As to activity change, negative = inhibition: series mostly up to about 120 µM. The procedure, abridged: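 Enzyme and proluciferin substrate were first combined with test chemical for 10 min at room temperature. Adding NADPH regeneration solution started a 1 h reaction, stopped with luciferin detection reagent and read by luminescence 20 min later.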

For experiment [9], the target named is Cytochrome P450 2C19 (Homo sapiens) (UniProt P33261). In words: Cytochrome P450 Family 2 Subfamily C Member 19 (CYP2C19) small molecule antagonists: luciferase reporter qHTS assay (AID 1671197). Also: nearly all actives have a fitted effect of over 65% in size. Also: potency is read from the fitted curve at half-maximal effect. As to activity change, negative = inhibition: series mostly up to about 120 µM. The procedure, abridged:
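P450-Glo CYP2C19 screening system; proluciferin substrate; DMSO compound stocks; 10 min RT preincubation; NADPH regeneration, 1 h at 37C; luciferin detection reagent, 20 min RT; luminescence as RLU.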

Experiment [10] addresses Cytochrome P450 2C9 (Homo sapiens) (UniProt P11712). In words: Cytochrome P450 Family 2 Subfamily C Member 9 (CYP2C9) small molecule antagonists: luciferase reporter qHTS assay (AID 1671198). Also: nearly all actives have a fitted effect of over 50% in size. Also: potency is read from the fitted curve at half-maximal effect. As to activity change, negative = inhibition: series mostly up to about 120 µM. The essentials:
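Enzyme-substrate mix preincubated with compound 10 min at room temperature; reaction started with NADPH regeneration solution, 1 h 37C. Luminescent luciferin product read after 20 min detection reagent.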

The target in experiment [11] is Cytochrome P450 1A2 (Homo sapiens) (UniProt P05177). In words: Cytochrome P450 Family 1 Subfamily A Member 2 (CYP1A2) small molecule antagonists: luciferase reporter qHTS assay (AID 1671199). Also: nearly all actives have a fitted effect of over 50% in size. Also: potency is read from the fitted curve at half-maximal effect. As to activity change, negative = inhibition: series mostly up to about 120 µM. The procedure, abridged: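 Compounds were incubated with CYP1A2 and a luminogenic proluciferin substrate for 10 min at room temperature before the reaction was started with NADPH regeneration solution. After 1 h, detection reagent was added and light output, proportional to CYP activity, was recorded.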

In experiment [12] the target is Voltage-gated inwardly rectifying potassium channel KCNH2 (Homo sapiens) (UniProt Q12809). In words: Human Ether-a-go-go-Related Gene (hERG) channel small molecule antagonists: fluorescence cell-based qHTS assay (AID 1671200).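 Also: hERG-expressing U2OS cells given a thallium stimulus after FluxOR II dye loading; series mostly up to about 77 µM; nearly all actives have a fitted effect of over 50% in size.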 The essentials:
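U2OS cells expressing the channel were plated at 1000 cells/well, incubated overnight at 37 C, then loaded with FluxOR II thallium-sensitive dye for 1 h at room temperature in the dark, with a further 10 min at room temperature before stimulation.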

Experiment [13] has as its target Cytochrome P450 3A4 (Homo sapiens) (UniProt P08684). In words: Cytochrome P450 Family 3 Subfamily A Member 4 (CYP3A4) small molecule antagonists: luciferase reporter qHTS assay (AID 1671201). Also: nearly all actives have a fitted effect of over 50% in size. Also: potency is read from the fitted curve at half-maximal effect. As to activity change, negative = inhibition: series mostly up to about 120 µM. The essentials:
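P450-Glo CYP3A4 system with proluciferin substrate; compounds preincubated 10 min RT with enzyme-substrate mix, then NADPH regeneration added for 1 h RT. Detection reagent 20 min, luminescence read as relative luminescence units.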

Experiment [14] deals with Nuclear receptor subfamily 1 group I member 2 (Rattus norvegicus) (UniProt Q9R1A7). In words: Rat pregnane X receptor (rPXR) activation by small molecules, qHTS assay (AID 1346983). Also: nearly all actives have a fitted effect of over 20% in size. The note with it: rPXR luciferase reporter cells, One-Glo luminescence, 24 h; stronger effect = higher value. The essentials:
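Luminescent readout (One-Glo luciferase, 30 min room temperature) followed 24 hr compound treatment at 37 C of rPXR cells plated 2,000 per well and preincubated 5hr; qHTS format with compounds delivered in DMSO.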

Values joined by “and” are separate entries in the source; they are usually repeats but may differ in a detail not shown here. Equal values may be shown once. Results filed as inconclusive are left out. Some compounds were tested as several samples or in several runs, with calls that do not always agree. Active and inactive are the calls of the source. Calls follow the shape of the dose curve; as a rule, active = well fitted curve in the direction sought with a large enough effect in the repeat runs; inconclusive = weak or mixed curves; inactive = no such curve, though single readings can be large; an effect the other way counts as inactive or inconclusive. Starred links: 1 amine or outer side, 2 acyl side, 3 side chain; linkers in the order of their positions; H or OH if unused. Positions of bridges follow the written chain, without caps; N, C: chain ends. Non-standard residues stand in square brackets, D forms with d. Residues, ends and D or L forms follow the SMILES beside them. Chains are numbered I, II in the order given. Actinocin(9to1) = Cc1c2oc3c(C)ccc(C(=O)[*:1])c3nc-2c(C(=O)[*:2])c(N)c1=O; NMeV = CN[C@H](C(=O)O)C(C)C; Sar = CNCC(=O)O
% is scaled to controls: 0 for no effect and ±100 for the full control effect.

Voltage-gated inwardly rectifying potassium channel KCNH2 (Homo sapiens), sequence (Q12809 whole entry, looked up): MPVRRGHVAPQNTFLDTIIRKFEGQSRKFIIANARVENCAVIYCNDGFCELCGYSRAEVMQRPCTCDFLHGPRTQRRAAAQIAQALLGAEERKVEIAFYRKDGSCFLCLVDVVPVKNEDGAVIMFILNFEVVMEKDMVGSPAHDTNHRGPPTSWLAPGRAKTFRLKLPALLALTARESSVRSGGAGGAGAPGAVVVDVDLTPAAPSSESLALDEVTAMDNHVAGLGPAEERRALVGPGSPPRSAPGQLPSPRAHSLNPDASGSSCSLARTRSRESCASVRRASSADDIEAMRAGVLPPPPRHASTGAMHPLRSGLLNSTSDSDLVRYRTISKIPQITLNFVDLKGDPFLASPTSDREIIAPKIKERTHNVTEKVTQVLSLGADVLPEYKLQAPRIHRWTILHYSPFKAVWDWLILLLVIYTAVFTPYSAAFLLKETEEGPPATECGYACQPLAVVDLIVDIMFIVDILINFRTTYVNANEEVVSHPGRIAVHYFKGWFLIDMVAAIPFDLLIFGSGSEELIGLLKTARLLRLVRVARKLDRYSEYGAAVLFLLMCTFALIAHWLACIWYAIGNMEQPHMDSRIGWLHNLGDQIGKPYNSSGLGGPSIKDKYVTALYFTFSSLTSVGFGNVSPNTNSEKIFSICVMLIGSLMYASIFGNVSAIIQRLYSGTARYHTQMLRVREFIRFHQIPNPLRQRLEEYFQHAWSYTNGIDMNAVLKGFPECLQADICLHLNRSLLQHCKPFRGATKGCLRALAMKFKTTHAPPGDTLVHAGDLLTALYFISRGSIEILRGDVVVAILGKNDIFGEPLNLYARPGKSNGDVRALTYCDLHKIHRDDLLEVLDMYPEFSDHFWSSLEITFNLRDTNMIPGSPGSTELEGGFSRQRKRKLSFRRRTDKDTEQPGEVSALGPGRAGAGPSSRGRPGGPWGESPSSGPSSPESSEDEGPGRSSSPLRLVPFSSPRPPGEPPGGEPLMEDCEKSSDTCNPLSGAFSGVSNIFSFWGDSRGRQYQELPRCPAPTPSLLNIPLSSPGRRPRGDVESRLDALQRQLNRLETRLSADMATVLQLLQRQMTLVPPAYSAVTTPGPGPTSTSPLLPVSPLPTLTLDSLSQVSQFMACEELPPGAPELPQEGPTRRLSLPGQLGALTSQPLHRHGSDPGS
Cytochrome P450 3A4 (Homo sapiens), sequence (P08684 whole entry, looked up): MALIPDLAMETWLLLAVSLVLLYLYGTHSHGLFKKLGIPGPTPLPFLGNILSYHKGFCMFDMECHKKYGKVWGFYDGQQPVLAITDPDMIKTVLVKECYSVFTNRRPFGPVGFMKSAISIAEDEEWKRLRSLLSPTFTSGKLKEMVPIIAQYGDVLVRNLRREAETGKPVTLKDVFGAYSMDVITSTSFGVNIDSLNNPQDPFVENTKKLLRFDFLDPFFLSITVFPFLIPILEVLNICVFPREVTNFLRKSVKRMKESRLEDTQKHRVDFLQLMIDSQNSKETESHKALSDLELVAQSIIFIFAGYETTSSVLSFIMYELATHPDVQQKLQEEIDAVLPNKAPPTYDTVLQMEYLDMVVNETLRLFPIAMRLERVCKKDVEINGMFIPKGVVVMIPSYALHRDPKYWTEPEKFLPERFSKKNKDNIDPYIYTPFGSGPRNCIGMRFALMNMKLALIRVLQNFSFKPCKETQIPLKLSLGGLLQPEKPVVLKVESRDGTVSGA
Cytochrome P450 2C19 (Homo sapiens), sequence (P33261 whole entry, looked up): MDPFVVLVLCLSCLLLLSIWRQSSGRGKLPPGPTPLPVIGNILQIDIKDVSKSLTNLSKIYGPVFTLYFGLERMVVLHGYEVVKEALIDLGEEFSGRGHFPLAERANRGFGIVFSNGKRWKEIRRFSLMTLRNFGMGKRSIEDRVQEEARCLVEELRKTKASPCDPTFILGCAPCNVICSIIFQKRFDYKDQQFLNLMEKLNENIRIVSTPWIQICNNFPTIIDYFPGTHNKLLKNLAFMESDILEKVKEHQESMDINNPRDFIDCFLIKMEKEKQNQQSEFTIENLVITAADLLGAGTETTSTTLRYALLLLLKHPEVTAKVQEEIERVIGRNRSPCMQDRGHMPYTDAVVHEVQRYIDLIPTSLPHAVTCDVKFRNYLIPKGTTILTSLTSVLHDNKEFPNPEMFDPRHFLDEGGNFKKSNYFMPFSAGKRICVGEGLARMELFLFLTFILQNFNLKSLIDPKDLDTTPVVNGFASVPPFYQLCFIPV
Cytochrome P450 2D6 (Homo sapiens), sequence (P10635 whole entry, looked up): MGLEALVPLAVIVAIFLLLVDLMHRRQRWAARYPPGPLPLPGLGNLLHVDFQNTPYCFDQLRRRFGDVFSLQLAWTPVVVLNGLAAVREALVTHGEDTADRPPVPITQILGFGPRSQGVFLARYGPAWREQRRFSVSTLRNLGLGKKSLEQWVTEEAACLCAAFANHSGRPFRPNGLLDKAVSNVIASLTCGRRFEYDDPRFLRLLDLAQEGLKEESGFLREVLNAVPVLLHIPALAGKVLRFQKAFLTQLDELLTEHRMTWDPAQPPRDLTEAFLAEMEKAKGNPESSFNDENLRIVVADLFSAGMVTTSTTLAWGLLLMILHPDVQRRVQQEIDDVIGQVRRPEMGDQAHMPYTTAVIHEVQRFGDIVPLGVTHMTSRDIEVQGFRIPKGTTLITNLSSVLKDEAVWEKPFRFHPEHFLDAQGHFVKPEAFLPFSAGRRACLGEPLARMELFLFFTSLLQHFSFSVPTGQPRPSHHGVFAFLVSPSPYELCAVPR
Cytochrome P450 1A2 (Homo sapiens), sequence (P05177 whole entry, looked up): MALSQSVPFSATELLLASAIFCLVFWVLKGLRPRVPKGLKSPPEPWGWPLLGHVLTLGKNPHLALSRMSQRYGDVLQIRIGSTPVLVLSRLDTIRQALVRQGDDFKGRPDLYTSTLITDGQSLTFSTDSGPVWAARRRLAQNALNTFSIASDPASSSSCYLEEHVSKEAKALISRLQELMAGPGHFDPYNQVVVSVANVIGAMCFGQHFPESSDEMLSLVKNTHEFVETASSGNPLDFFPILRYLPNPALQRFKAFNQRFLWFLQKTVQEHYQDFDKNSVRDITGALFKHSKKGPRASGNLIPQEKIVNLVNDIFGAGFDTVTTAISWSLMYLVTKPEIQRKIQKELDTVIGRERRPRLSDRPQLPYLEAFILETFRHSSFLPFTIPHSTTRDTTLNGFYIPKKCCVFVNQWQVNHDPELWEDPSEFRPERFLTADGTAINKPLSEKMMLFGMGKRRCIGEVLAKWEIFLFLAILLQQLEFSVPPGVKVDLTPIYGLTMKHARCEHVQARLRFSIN
Nuclear receptor subfamily 1 group I member 2 (Homo sapiens), sequence (O75469 whole entry, looked up): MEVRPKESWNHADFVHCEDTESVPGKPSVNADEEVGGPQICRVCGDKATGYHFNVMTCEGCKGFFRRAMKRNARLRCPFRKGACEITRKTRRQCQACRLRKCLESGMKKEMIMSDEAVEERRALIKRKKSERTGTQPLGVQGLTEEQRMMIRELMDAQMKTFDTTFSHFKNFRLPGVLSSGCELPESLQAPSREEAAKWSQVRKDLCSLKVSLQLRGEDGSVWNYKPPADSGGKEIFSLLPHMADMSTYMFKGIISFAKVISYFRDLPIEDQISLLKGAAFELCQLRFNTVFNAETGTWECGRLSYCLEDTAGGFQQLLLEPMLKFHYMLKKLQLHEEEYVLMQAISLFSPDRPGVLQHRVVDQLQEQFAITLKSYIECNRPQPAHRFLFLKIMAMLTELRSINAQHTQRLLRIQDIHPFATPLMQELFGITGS
Cytochrome P450 2C9 (Homo sapiens), sequence (P11712 whole entry, looked up): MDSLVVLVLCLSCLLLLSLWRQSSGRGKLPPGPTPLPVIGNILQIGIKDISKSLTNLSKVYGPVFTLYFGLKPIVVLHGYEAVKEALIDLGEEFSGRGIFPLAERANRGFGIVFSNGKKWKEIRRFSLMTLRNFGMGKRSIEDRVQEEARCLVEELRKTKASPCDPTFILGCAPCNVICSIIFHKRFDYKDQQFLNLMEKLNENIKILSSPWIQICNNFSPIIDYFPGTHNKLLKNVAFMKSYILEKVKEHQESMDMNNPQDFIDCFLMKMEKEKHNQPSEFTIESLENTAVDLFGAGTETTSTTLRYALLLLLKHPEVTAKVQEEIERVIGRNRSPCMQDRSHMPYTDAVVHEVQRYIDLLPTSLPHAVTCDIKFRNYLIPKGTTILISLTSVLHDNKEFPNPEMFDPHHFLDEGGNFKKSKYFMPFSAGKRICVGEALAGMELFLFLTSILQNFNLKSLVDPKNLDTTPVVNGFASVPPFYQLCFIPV
Nuclear receptor subfamily 1 group I member 2 (Rattus norvegicus), sequence (Q9R1A7 whole entry, looked up): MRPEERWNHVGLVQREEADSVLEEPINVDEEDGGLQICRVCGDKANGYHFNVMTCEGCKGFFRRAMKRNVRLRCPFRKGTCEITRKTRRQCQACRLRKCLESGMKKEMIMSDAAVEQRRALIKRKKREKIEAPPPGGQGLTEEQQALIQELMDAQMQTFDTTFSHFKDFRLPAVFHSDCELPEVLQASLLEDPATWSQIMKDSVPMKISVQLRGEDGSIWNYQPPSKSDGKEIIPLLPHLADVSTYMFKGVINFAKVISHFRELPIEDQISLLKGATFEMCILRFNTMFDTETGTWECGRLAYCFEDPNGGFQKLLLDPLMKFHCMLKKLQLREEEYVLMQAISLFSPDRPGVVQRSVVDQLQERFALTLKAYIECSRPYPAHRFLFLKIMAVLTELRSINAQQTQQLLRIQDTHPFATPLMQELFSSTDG

Regarding `Cc1c2oc3c(C)ccc(C(=O)N[C@@H]4C(=O)N[C@H](C(C)C)C(=O)N5CCC[C@H]5C(=O)N(C)CC(=O)N(C)[C@@H](C(C)C)C(=O)O[C@@H]4C)c3nc-2c(C(=O)N[C@@H]2C(=O)N[C@H](C(C)C)C(=O)N3CCC[C@H]3C(=O)N(C)CC(=O)N(C)[C@@H](C(C)C)C(=O)O[C@@H]2C)c(N)c1=O` (I: T[dV]P[Sar][NMeV] / II: T[dV]P[Sar][NMeV]; ester I:1-I:C, II:1-II:C; linker I:N-II:N via Actinocin(9to1)), the Potency is 13.3 nM (active) and 18.8 nM (active) in [1]; 375 nM (active) and 188 nM (active) in experiment [2]; 188 nM (active) and 335 nM (active) in experiment [3]; 29.8 µM (active) and 15 µM (active) in experiment [4]. The Potency result in experiment [5], in [6], in experiment [7], in experiment [8], in experiment [9] and in [10] was “inactive” throughout. The Potency result in [11], in experiment [12] and in experiment [13] was “inactive” each time.
As to `COC(=O)c1cccc(C(=O)OC)c1`, the Potency entry in experiment [1], in experiment [2], in [3], in experiment [4], in experiment [5] and in experiment [8] was “inactive” each time. The Potency result in experiment [9], in [10], in experiment [12] and in experiment [13] was “inactive” each time. Also, the Potency in experiment [11] was 12.4 µM (active) and 11.2 µM (active).
Consider `O=C(O[C@@H]1Cc2c(O)cc(O)cc2O[C@@H]1c1cc(O)c(O)c(O)c1)c1cc(O)c(O)c(O)c1`, for which the Potency result in [1], in experiment [3], in experiment [5], in experiment [11] and in experiment [12] was “inactive” throughout. In addition, the Potency in experiment [2] is 30.7 µM (active) and 52.5 µM (active); in experiment [4], 54.6 µM (active) and 29.5 µM (active); in experiment [9], 50.4 µM (active) and inactive; in experiment [10], 40 µM (active) and 27.2 µM (active); in experiment [13] it was 35.7 µM (active) and 48.5 µM (active).
`Nc1ccc(O)cc1`: the Potency result in [1], in experiment [3], in experiment [5] and in experiment [12] was “inactive” each time. In addition, the Potency in experiment [2] is 56.6 µM (active); in experiment [4], 56.6 µM (active) and inactive; in experiment [8], 37 µM (active); in experiment [9], 20.8 µM (active) and 34.7 µM (active); in [10], 26.2 µM (active) and 34.7 µM (active); in experiment [13], 37 µM (active).
On to `NC(Cc1ccc(Cl)cc1)C(=O)O` (centres undefined), for which the caspase activation in experiment [1] was -0.871% [at 0.349 µM] (inactive). In addition, the activity change, negative = cytotoxicity in [2] is 10.4% [at 0.349 µM] (inactive); in experiment [4], -2.01% [at 0.349 µM] (inactive). Further, in experiment [3], the caspase-3/7 activation was 1.39% [at 0.349 µM] (inactive). Also, the activity change, negative = inhibition in experiment [8] is -0.77% [at 0.435 µM] (inactive); in experiment [9], 18.5% [at 0.435 µM] (inactive); in experiment [10] it was 6.61% [at 0.435 µM] (inactive); in experiment [11] it was 10.8% [at 0.435 µM] (inactive); in experiment [12] it was 10.3% [at 0.29 µM] (inactive); in experiment [13], 0.0907% [at 0.435 µM] (inactive).
Regarding `O=c1n(CC2CO2)c(=O)n(CC2CO2)c(=O)n1CC1CO1` (centres undefined), the Potency in experiment [1] is 68.2 µM (active); in experiment [2], 60.8 µM (active) and 48.6 µM (active); in [4], 54.2 µM (active) and 48.6 µM (active). Further, the Potency result in experiment [3], in [6], in experiment [7], in [8], in experiment [9] and in [12] was “inactive” in each case. In [13], the Potency entry is “inactive”. Moreover, the max activation in experiment [14] was -2.73% (inactive).
Take `O=C(O)c1cc(Cl)cc(Cl)c1`: the Potency result in experiment [1], in experiment [2], in [3], in experiment [4], in experiment [5] and in experiment [9] was “inactive” in each case. The Potency entry in [12] and in [13] was “inactive” throughout. Besides, in experiment [8], the Potency is 35.4 µM (active).
In the case of `Cc1cccc(O)c1C`, the Potency entry in [1], in [2], in experiment [3], in experiment [4], in [8] and in experiment [10] was “inactive” throughout. Besides, the Potency entry in [12] and in [13] was “inactive” throughout. Also, the Potency in [9] was 70.5 µM (active) and inactive; in experiment [11] it was 46.1 µM (active).
